# Several values for one entry are separate records, joined by “and”; a condition that tells them apart may be missing. Equal entries are not always repeated. Inconclusive results are not listed. Where a structure was tested more than once in an assay, its records may differ in their call. Activity calls are given as the source filed them. Rule for the calls, unless noted: active = hit-call score of the fitted dose curve at least 0.9, where 1 is the maximum; inconclusive = response in the unintended direction; inactive = score below 0.9.
# Assays:
# [1] = tested on: IYD (gene 389434); assay: CCTE_GLTED_hIYD: CCTE's human Iodotyrosine Deiodinase (xIYD) Inhibition Assay, Great Lakes Toxicology and Ecology Division (GLTED) Lab (AID 2284317);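 note: cell-free human IYD enzyme made in baculovirus insect cells; iodide freed from monoiodotyrosine measured by cerium arsenite color change at 420 nm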
# How it was run: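 Iodide liberated from monoiodotyrosine by baculovirus-expressed human IYD over 3 h was determined colorimetrically (Sandell-Kolthoff, 420 nm) after Dowex separation; inhibition is loss of signal versus DMSO.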
# [2] = CCTE_Deisenroth_5AR_NBTE_donor: CCTE's 5alpha-reductase NanoBRET Target Engagement Assay […], Deisenroth Lab (AID 2284319; active = hit-call score of the fitted dose curve at least 0.9, where 1 is the maximum; inactive = score below 0.9); details: actives raise or lower the signal
# How it was run: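 In this secondary endpoint, donor luminescence from SRD5A2-NanoLuc in transfected HEK293T flags artifacts. Test chemical (10 nM - 29.9 uM) is present five hours, tracer the last two; mock-tracer wells run plate-matched; data fitted bidirectionally against DMSO.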
# [3] = IUF_NPC2-5_cytotoxicity_120hr: Cytotoxicity Assessment at 120 hours in the Leibniz Research Institute for Environmental Medicine (IUF) Neural Progenitor Cell Migration and Differentiation Assay (NPC2-5) (AID 2284307);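 for AC50: LDH released into supernatant as membrane damage marker via resorufin fluorescence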
# How it was run: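 Fluorescence (RFU) from LDH-driven resazurin reduction in medium supernatants measured loss of membrane integrity after 120 h of compound exposure of differentiating primary human neural progenitor spheres on an extracellular matrix.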
# [4] = IUF_NPC2-5_cell_number_120hr: Cell Number Assessment at 120 hours in the Leibniz Research Institute for Environmental Medicine (IUF) Neural Progenitor Cell Migration and Differentiation Assay (NPC2-5) (AID 2284308; active = hit-call score of the fitted dose curve at least 0.9, where 1 is the maximum; inactive = score below 0.9;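 note: count of Hoechst-stained nuclei in migration zone around plated human neural progenitor spheres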)
# Description: IUF_NPC2-5 is a cell-based, multiplexed assay that uses hNPC, a human primary neural progenitor cells, with measurements taken at 72 or 120 hours after chemical dosing in a 96-well plate. Human neural progenitor cells (hNPC) are generated from human fetal brain cortex at gestational week (GW) 16-19. In the neural progenitor cell migration and differentiation assay (NPC2-5), hNPCs grown as spheres are plated on an extracellular matrix and migrate and differentiate out of the sphere core. The processes radial glia migration, neuronal and oligodendrocyte migration as well as neuronal differentiation, neuronal morphology and oligodendrocyte differentiation are studied using automated phase contrast imaging and automated fluorescence imaging in combination with high content image analysis. In parallel, the cell viability is assessed using an alamar blue viability assay and the cytotoxicity using a lactate dehydrogenase dependent membrane integrity assay.IUF_NPC2-5_cell number_120hr is one of 12 assay components measured from the IUF_NPC2-5 assay. The cell number at 120 hr is assessed as the number of all Hoechst-positive nuclei identified in the migration area (see IUF_NPC2a_ glia_migration_120hr).Data from the IUF_NPC2-5_cell_number_120hr component was analyzed at the endpoint IUF_NPC2-5_cell_number_120hr in the positive analysis fitting direction relative to DMSO as the negative control and baseline of activity. Using a type of viability reporter, gain or loss-of-signal activity can be used to understand viability effects.
# Culture protocol: After the cell expansion period the cells are cultured for up to four weeks in which they are passaged every week as described in 3.6. Between one to three days after passaging spheres at a size of 0.3 mm are picked for the test method. For the assessment of neural progenitor cell migration and differentiation, the spheres are plated on poly-D-lysine/laminin coated 96-well flat bottom plates in differentiation medium (N2) to initiate migration and differentiation. Thereby one 0.3 mm big sphere is plated in the middle of a well. The differentiation medium consists of DMEM and Ham's F12 at a ratio of 3 to 1 supplemented with 1% N2 and 1% penicillin and streptomycin. Within 5 days NPCs radially migrate out of the sphere core and differentiate into radial glia cells (nestin positive), neurons (TUBB3 positive), oligodendrocytes (O4 positive) and astrocytes (GFAP positive). Cultivation during the test method is performed at 37C and 5% CO2 at a ph of 7.2-7.6.Exposure: 0.3 mm big hNPC are plated in the already prepared test conditions. Exposure starts at day 0 of differentiation and is continued over five days of differentiation until the experiment is terminated. Cells are fed with fresh medium at day 3 of differentiation. Therefore, half of the test condition solution (e.g. solvent control or compound dilution) is replaced by freshly prepared test condition solution.Test Method: Migration distance and cytotoxicity is determined after 72 hours based on brightfield images of each well. The assay is terminated by the assessment of cell viability and cytotoxicity as well as cell fixation after 120 h. Immunocytochemistry is performed for Hoechst positive nuclei, TUBB3 positive neurons and O4 positive oligodendrocytes. On the ICC images, migration after 120 hours, neuronal and oligodendrocyte number, neuronal morphology and neuron/oligodendrocyte specific migration is assessed. immunocytochemical staining (ICC) generates an image for each sphere. The plates are scanned using an automated high content imaging device and all nuclei and their positions are determined automatically based on their intensity and size. Images are imported to the Omnisphero software to run the image analysis that measures the following endpoints. The method is set up for 8 test conditions including 7 compound concentrations and one SC. The test conditions are prepared in a serial dilution from the stock solution. […]
# [5] = IUF_NPC2-5_viability_120hr: Viability Assessment at 120 hours in the Leibniz Research Institute for Environmental Medicine (IUF) Neural Progenitor Cell Migration and Differentiation Assay (NPC2-5) (AID 2284312; active = hit-call score of the fitted dose curve at least 0.9, where 1 is the maximum; inactive = score below 0.9)
# How it was run: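 Human fetal neural progenitor spheres (0.3 mm) plated on poly-D-lysine/laminin in N2 differentiation medium, exposed 120 h with half-medium refresh at day 3. Viability by alamar blue resazurin fluorescence; 7 concentrations, DMSO max 0.1%.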
# [6] = CCTE_Mundy_HCI_iCellGluta_NOG_NeuriteLength: CCTE's Neurite Outgrowth Assay in iCellGluta cells for Neurite Length, Mundy Lab (AID 2284318)
# How it was run: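 Automated high-content imaging of betaIII-tubulin (Alexa Fluor-488) and Hoechst-stained cells gave neurite length, normalized to the DMSO baseline.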
# [7] = VALA_TUBIPS_Agonist_TubuleLength: VALA Sciences human iPS-derived Endothelial Tubule Formation (TUBIPS) Agonism Assay (AID 2284311)
# Description: VALA_TUBIPS_Agonist is a cell-based, multiplexed assay that uses human iPS-derived endothelial cells (iPSC). Measurements were taken 72 hours after chemical dosing in a 96-well plate.VALA_TUBIPS_Agonist_TubuleLength is the one of two assay components measured from the VALA_TUBIPS_Agonist assay. It is designed to make measurements of tubulogenesis, a form of morphology reporter, as detected with fluorescence intensity signals by HCS Fluorescent Imaging technology. This VALA_TUBIPS1 assay was designed to detect chemical activation of tubulogenesis, i.e. agonism.Data from the assay component VALA_TUBIPS_Agonist_TubuleLength was analyzed at the endpoint, VALA_TUBIPS_Agonist_TubuleLength, in the positive analysis fitting direction relative to DMSO as the negative control and baseline of activity. Using a type of morphology reporter, gain-of-signal activity can be used to understand developmental effects. To generalize the intended target to other relatable targets, this assay endpoint is annotated to the neurodevelopment intended target family, where the subfamily is tubulogenesis.
# This HUVEC-HDF assay was designed to detect chemical suppression of tubulogenesis, i.e. antagonism. […]
# [8] = VALA_TUBIPS_Antagonist_TubuleLength: VALA Sciences human iPS-derived Endothelial Tubule Formation (TUBIPS) Antagonist Assay (AID 2284313)
# How it was run: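 Tubule length was quantified by high-content imaging of CD31- and nuclear-stained cells, with 0.1% DMSO as neutral and 100 uM suramin as inhibition control. Compounds were applied for 3 days, in 10 ng/ml VEGF, to cultures pre-grown 3 days.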
# [9] = VALA_MIGHUV2_Bcatenin: VALA Sciences human Umbilical Vein Endothelial Cell Migration (MIGHUV) Assay, Nuclear Translocation of beta-Catenin after Recovery (AID 2284315)
# Description: VALA_MIGHUV2_BCatenin is a cell-based, multiplexed assay that uses umbilical vein-derived endothelial cells (HUVEC). Measurements were taken 24 hours after chemical dosing in a 96-well plate.VALA_MIGHUV2_Bcatenin is the one of two assay components measured from the VALA_MIGHUV2 assay. It is designed to make measurements of nuclear translocation of CTNB, a form of morphology reporter, as detected with fluorescence intensity signals by HCS Fluorescent Imaging technology.Data from the assay component VALA_MIGHUV2_BCatenin was analyzed at the endpoint, VALA_MIGHUV2_BCatenin, in the positive analysis fitting direction relative to DMSO as the negative control and baseline of activity. Using a type of morphology reporter, gain-of-signal activity can be used to understand developmental effects. To generalize the intended target to other relatable targets, this assay endpoint is annotated to the neurodevelopment intended target family, where the subfamily is migration.
# Cells were seeded on 384-well microplates (day-0) at a density of 9000 cells per well for detection of wound area recovery or 4000 cells per well for detection of beta-catenin (CTNB) immunoreactivity and incubated in Endothelial Cell Growth Medium (CAI, San Diego; catalog 211-500). After 24 hours of culture, the HUVEC plates were scratched using a custom scratch head with the Bravo liquid handling system. […]
# [10] = VALA_MIGHUV2_WoundArea: VALA Sciences human Umbilical Vein Endothelial Cell Migration (MIGHUV) Assay, Area of Scratch Wound after Recovery (AID 2284316)
# How it was run: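 Wound-area endpoint read by fluorescence imaging of Hoechst-stained nuclei after a 24 h recovery period following scratch of HUVEC monolayers (9000 cells/well). Chemicals dosed within 30 min post-scratch, triplicate 6-point series, 0.1% DMSO vehicle; Cytochalasin D positive control.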
structure (smiles),measurement,setting,value
O=S1(=O)OC(c2cc(Br)c(O)c(Br)c2)(c2cc(Br)c(O)c(Br)c2)c2ccccc21,AC50,[1],117 µM (active)
same,outcome,[2],inactive
Oc1cc(Cl)c(Cl)cc1Cl,outcome,[1],inactive
CNC(=O)CSP(=O)(OC)OC,outcome,[3],inactive
same,outcome,[4],inactive
same,outcome,[5],inactive
Cc1ccccc1OP(=O)(Oc1ccccc1C)Oc1ccccc1C,outcome,[4],inactive
same,outcome,[5],inactive
same,AC50,[6],8.67 µM (active)
Nc1ncn[nH]1,outcome,[7],inactive
same,outcome,[8],inactive
same,outcome,[9],inactive
same,outcome,[10],inactive
OC(Cc1ccccc1Cl)(Cn1[nH]cnc1=S)C1(Cl)CC1 (stereo not drawn),AC50,[3],126 µM (active)
same,outcome,[4],inactive
same,AC50,[5],35.8 µM (active)
same,outcome,[6],inactive
CCOCn1c(-c2ccc(Cl)cc2)c(C#N)c(Br)c1C(F)(F)F,AC50,[3],41.7 µM (active)
same,AC50,[4],84.8 µM (active)
same,outcome,[5],inactive
same,AC50,[6],14.1 µM (active)
CC1(C)[C@H](C(=O)O[C@H](C#N)c2cccc(Oc3ccccc3)c2)[C@@H]1/C=C(\Cl)C(F)(F)F,outcome,[3],inactive
same,AC50,[4],0.586 µM (active)
same,outcome,[5],inactive
same,outcome,[6],inactive
Cc1cc(C(F)(C(F)(F)F)C(F)(F)F)ccc1NC(=O)c1cccc(I)c1C(=O)NC(C)(C)CS(C)(=O)=O,AC50,[3],1.5 µM (active)
same,outcome,[4],inactive
same,outcome,[5],inactive
same,outcome,[6],inactive
Nc1ccc(N)cc1,outcome,[1],inactive
O=C(Nc1ccc(Br)cc1)c1cc(Br)cc(Br)c1O,AC50,[1],118 µM (active) and 100 µM (active)
same,outcome,[1],inactive
CCCCCCCCCCCCOS(=O)(=O)O,AC50,[1],62.8 µM (active) and 56.8 µM (active)
N#CCCC(Br)(C#N)CBr (stereo not drawn),AC50,[2],62.1 µM (active)
CCOP(=S)(OCC)O/N=C(\C#N)c1ccccc1,outcome,[2],inactive
O=S1OC[C@@H]2[C@H](CO1)[C@]1(Cl)C(Cl)=C(Cl)[C@@]2(Cl)C1(Cl)Cl (stereo partly drawn),outcome,[3],inactive
same,outcome,[4],inactive
same,outcome,[5],inactive
CCC[CH2][Sn]([Cl])([Cl])[CH2]CCC,AC50,[2],4.46 µM (active)
CC(=Cc1ccccc1)[N+](=O)[O-],outcome,[2],inactive
CC(C)[C@@H](Nc1ccc(C(F)(F)F)cc1Cl)C(=O)OC(C#N)c1cccc(Oc2ccccc2)c1 (stereo partly drawn),outcome,[3],inactive
same,outcome,[4],inactive
same,outcome,[5],inactive
same,outcome,[6],inactive
CS(=O)(=O)c1ccc(C(=O)C2C(=O)CCCC2=O)c(Cl)c1COCC(F)(F)F,outcome,[3],inactive
same,outcome,[4],inactive
same,outcome,[5],inactive
same,AC50,[6],25 µM (active)
O=c1nc(O)n(Cl)c(=O)n1Cl,outcome,[2],inactive
O=C(CCl)Nc1ccccc1,outcome,[1],inactive
CCCCCCCCCCCCc1cccc(S(=O)(=O)O)c1,AC50,[1],89.9 µM (active)
O=c1[nH]c(=O)n(Cl)c(=O)n1Cl,outcome,[2],inactive
O=[N+]([O-])c1ccccc1O,outcome,[2],inactive
